The values below come from PubChem BioAssay AID463173 (ICCB-Longwood Screening Facility, Harvard Medical School, 2010).

The campaign covered roughly 52,000 compounds. About 4,300 (8.3%) were called active. What follows is part of a selection rich in actives, with near analogues and random picks from the rest. Values without a mark were called inactive. No stated cut-off is given here; in the data, active means survival mostly below about 52% (no sharp cut-off); inactive means mostly above about 56%.

The test relates to DeltatarO mutant. The test is described as follows: growth inhibition of S. aureus wild type versus tarO mutant, primary screen, teichoic acid synthesis inhibitors, RN4220, OD600 (AID 463173). To be noted: OD600, 18 h, active compounds read low, screened at 18.75 µg/mL (by protocol).
For `Cc1cccc(CNC(=O)c2ccc3nc(Cc4ccccc4)oc3c2)c1`, the survival is 124%.
Regarding `CCN1C(=O)C2C(c3ccc(OC)cc3)NC(CC)(C(=O)OC)C2C1=O` (stereo not given), the survival was 56%.
On to `COc1cccc(NC(=O)Cn2cc(C(=O)C3CCCCC3)c3ccccc32)c1`, for which the survival was 79%.
For `COc1ccc(C2(NC(=O)c3ccc(Cn4cc(Cl)cn4)o3)CCCCC2)cc1`, the survival was 102%.
Take `COc1ccc(N(CC(C)C)S(=O)(=O)c2nnc(NC(=O)c3cccs3)s2)cc1`: the survival is 42% (active).
Take `Cc1c(NC(=O)Cc2ccc(Cl)cc2)cccc1-c1nc2cccnc2s1`: the survival is 114%.
Turning to `CCN(CC)c1ccc(C2Nc3ccccc3-c3cc(C)nn32)cc1` (stereo not given), the survival is 7% (active).
For `Cc1cc(C)cc(-n2c(SCC(=O)N3CCCCCC3)nc3c([nH]c4ccccc43)c2=O)c1`, the survival was 94%.
For `O=C(OCc1cc(=O)n2nc(-c3cccs3)sc2n1)c1ccccc1Br`, the survival is 75%.
On to `Cc1ccc(-n2nc3c(=O)n(C(C)C(=O)NCc4ccccc4C)nc(C)c3c2C)cc1` (stereo not given), for which the survival is 94%.
Consider `O=C(O)c1cccc(N=NN2CCOCC2)c1`, for which the survival is 80%.
The same measure for `CCN(CC)CCCNC(=O)Cc1ccc(NC(=O)N2CCCCc3ccccc32)cc1`: 79%.
`Cc1ccc(NC(=O)Cn2c(=O)n(-c3ccccc3)c(=O)c3ccc(C(=O)NCc4ccc5c(c4)OCO5)cc32)cc1`: the survival was 114%.
As for `Cc1cccc(NC(=O)C2CCCN(S(=O)(=O)c3cccc4nonc34)C2)c1C` (stereo not given), the figure is 119%; as for `CSc1ccc(CCNC(=O)C2CCN(c3ncnc4c3nc3n4CCCCC3)CC2)cc1`, 79%; as for `CCCCN1C(C(=O)c2ccccc2)=C(OC(C)=O)c2ccccc2S1(=O)=O`, -4% (active).
As to `COc1ccc(NC(=O)CSc2nnc(-c3cccs3)o2)cc1`, the survival is 54%.
For the molecule `CCn1c2ccccc2c2cc(CN3CCN(Cc4ccc(OC)c(OC)c4)CC3)ccc21`, the survival was 17% (active).
As to `CC(C)(C)c1ccc(C(=O)NNc2ncnc3c2cnn3-c2ccccc2)cc1`, the survival was 115%.
Regarding `CC(CNC(=O)CCCn1c(=O)c2cccn2c2ccccc21)c1ccccc1` (stereo not given), the survival was 47%.
Turning to `COc1ccccc1NC(=O)Cn1ccn(-c2cc(C)cc(C)c2)c(=O)c1=O`, the survival was 55%.
Consider `CCOC(=O)c1cc(-c2ccc(OC)cc2)nn1Cc1ccccc1`, for which the survival was 66%.
As for `CCOc1ccc(C(=O)N2CC(=O)Nc3ccc(C)cc3C2c2ccc(F)cc2)cc1OCC` (stereo not given), the figure is 67%; as for `Cc1ccc(O)c(-c2n[nH]c3c2C(c2ccc(F)cc2)N(Cc2ccco2)C3=O)c1` (stereo not given), 2% (active).
As for `Cc1ccc(-c2cc(C(=O)N3CCCC3)no2)cc1`, the figure is 98%; as for `CCN(CC)c1ccc(-n2nc3cc(C)c(NC(C)=O)cc3n2)cc1`, 92%.
For the molecule `O=C(NCc1ccccc1Cl)C1CCCN(C(=O)c2cnn(-c3ccc(F)cc3)c2-n2cccc2)C1` (stereo not given), the survival was 67%.
As for `COc1ccc(C(=O)NCC(c2ccco2)S(=O)(=O)c2ccc(F)cc2)cc1` (stereo not given), the figure is 68%; as for `Cc1ccc(NS(=O)(=O)c2ccc3c(c2)N(C)C(=O)CC(=O)N3C)cc1Cl`, 72%; as for `Cc1cc(OCC(=O)N(Cc2ccc(N(C)C)cc2)C2CCS(=O)(=O)C2)cc(C)c1Cl` (stereo not given), 97%.
As for `COc1cccc(Cn2nnc3c(=O)[nH]c(C4CCCN(C(=O)c5ccccc5Cl)C4)nc32)c1` (stereo not given), the figure is 80%; as for `O=C(COCc1cc(-c2ccco2)on1)Nc1cccc(Cl)c1Cl`, 32% (active); as for `COc1ccc2cc3cc(C(=O)Nc4ccccc4C)oc3nc2c1`, 116%.
For the molecule `CC(C)c1ccc(NS(=O)(=O)c2ccc3[nH]cc(C(=O)N4CCCC4)c(=O)c3c2)cc1`, the survival was 76%.
`CCOc1ccc2nc(NC(=O)c3nc(SC(C)C)ncc3Cl)sc2c1`: the survival was 41% (active).
Turning to `COc1cc(NC(=O)C(CCS(C)(=O)=O)N2Cc3ccccc3C2=O)cc(OC)c1OC` (stereo not given), the survival was 55%.
For the molecule `COC(=O)c1cc2oc3ccccc3c2n1Cc1ccccc1Cl`, the survival was 72%.
Turning to `COc1cc(CN(C(=O)c2ccc(Cl)cc2)C2CCS(=O)(=O)C2)cc(OC)c1OC` (stereo not given), the survival is 69%.
Take `Cc1nc2ccn(Cc3cccs3)c(=O)c2cc1C(=O)N1CCN(c2ccccc2)CC1`: the survival was 83%.
Turning to `COc1ccc(Cl)c2sc(NC(=O)c3ccc(S(=O)(=O)N4CCOCC4)cc3)nc12`, the survival is 69%.
Regarding `CCCCOC(=O)c1ccc(NC(=O)c2cc3c(=O)n4cccc(C)c4nc3s2)cc1`, the survival is 66%.
Take `CCCCNC(=O)CN1CCN(c2ncc(NC(=O)c3ccc(Cl)cc3)cc2C(=O)O)CC1`: the survival was 94%.
As for `CCOc1cccc2cc(-c3nc(-c4ccccc4C)no3)c(=O)oc12`, the survival is 76%.
`CCOCCCNC(=O)CCC(=O)NNc1nc2ccccc2c2nc(-c3ccccc3)nn12`: the survival is 83%.
With `CCCCCNC(=O)c1cc2c(=O)n3ccccc3nc2n1C`, the survival was 54%.
For the molecule `Cn1c2ccccc2c2c(C(=O)N3CCN(c4cccc(C(F)(F)F)c4)CC3)cn(C3CCCCC3)c(=O)c21`, the survival is 88%.
As for `COC(=O)C1=C(c2ccccc2)c2ccccc2S(=O)(=O)N1CC(=O)Nc1ccccc1Cl`, the figure is 37%.
As for `CCS(=O)(=O)c1ncc(N(Cc2cccc(F)c2)Cc2ccco2)c(C(=O)Nc2ccccc2Cl)n1`, the figure is 64%.
Consider `Cc1ccc2c(c1)N(C(=O)N1CCC(C(=O)NC3CCCCCC3)CC1)CCO2`, for which the survival was 82%.
As for `O=C(NCc1ccccc1)C(=O)NCC(c1ccc2c(c1)OCO2)N1CCOCC1` (stereo not given), the figure is 92%; as for `Cc1ccc(NC(=O)c2cnc3sc(N4CCOCC4)nn3c2=O)cc1N(C)C`, 80%.
The same measure for `CCc1cccc(-n2nnc(-c3nsc(NC(=O)c4cccs4)n3)c2C)c1`: -5% (active); for `O=C(CSCc1ccc(F)cc1)N1CCc2c([nH]c3ccccc23)C1c1ccccc1` (stereo not given): 101%; for `Cc1ccc(CNS(=O)(=O)c2ccc(C(=O)N(C)C)s2)cc1`: -4% (active).
As to `COC(=O)c1cc2sc(C)cc2n1Cc1ccccc1`, the survival was 95%.
Turning to `COc1cc(NC(=O)CC2C(=O)N(c3cccc(C)c3)C(=O)N2Cc2ccco2)cc(OC)c1` (stereo not given), the survival is 101%.
As for `Cc1cccc(CN2C(=O)c3ccccc3Sc3ccc(C(=O)NCc4ccco4)cc32)c1`, the figure is 102%; as for `CCOc1ccccc1OCCCCn1c(-c2ccc(Cl)cc2)nc2ccccc2c1=O`, 45%; as for `Cc1ccc(-n2ncc(C(=O)NCc3ccccn3)c2C2CCN(C(=O)OC(C)(C)C)CC2)c(C)c1`, 63%.
As to `COC(=O)c1ccccc1NS(=O)(=O)c1cc2c3c(c1)CC(=O)N3CCC2`, the survival was 46% (active).
Consider `Cc1nn(CCC(=O)N2CCN(c3ccccc3)CC2)c(C)c1S(=O)(=O)N1CCCC1`, for which the survival is -5% (active).
As for `CC(OC(=O)CN1C(=O)COc2ccccc21)C(=O)NCc1cccs1` (stereo not given), the survival is 100%.
As to `Cc1ccc(S(=O)(=O)CC(=O)Nc2sc3c(c2C#N)CCCC3)cc1`, the survival was 119%.
Regarding `CCc1c(C)sc2c1CCN(C(=O)Nc1cc(Cl)c(OC)cc1OC)C2c1ccccc1` (stereo not given), the survival is 63%.
In the case of `Cc1ccc(CSc2nc3cccnc3n2Cc2ccc(C(=O)NCCc3cccs3)cc2)cc1`, the survival is 135%.
On to `CCOc1ccc(CC(=O)Nc2ccc3nc(N4CCCCC4)cc(C)c3c2)cc1OCC`, for which the survival is 92%.
`Cc1cc2nc(-c3ccc(Br)cc3)cc(C(F)(F)F)n2n1`: the survival is 37% (active).
For `Cc1noc(-c2ccc(NC(C)c3ccccc3)c([N+](=O)[O-])c2)n1` (stereo not given), the survival was 70%.
For the molecule `Cc1cc(C)c(NC(=O)CSc2nccn2-c2cccc(Cl)c2)c(C)c1`, the survival is 73%.
Turning to `CCc1cccc(C)c1NC(=O)Cn1c(=O)cc(C(F)(F)F)c2c(C)nn(C)c21`, the survival is 85%.
Turning to `Cc1ccccc1CNC(=O)c1ccc2nc(C(C)C)oc2c1`, the survival is 83%.
As for `Cc1ccc(CN(CC(=O)NC2CCCC2)C(=O)CSc2nnc(COc3ccccc3)o2)cc1`, the figure is 80%; as for `CCOC(=O)c1c(NC(=O)/C=C/c2ccc(OCC)cc2)sc(C)c1C`, 50%; as for `COC(=O)c1ccc(CSc2nc3c([nH]c4ccccc43)c(=O)n2-c2cccc(Cl)c2)o1`, 79%.
The same measure for `COc1ccccc1N1CCN(CCCNC(=O)c2cnn(-c3cccc(Cl)c3)c2C2CCN(C(=O)OC(C)(C)C)CC2)CC1`: 87%; for `N#C/C(=C\c1ccc(Cl)cc1)C(=O)NCC1CCCO1` (stereo not given): 44% (active).
For the molecule `Cc1ccc(NC(=O)CC2Nc3ccccc3NC2=O)cc1C` (stereo not given), the survival was 58%.
In the case of `Cc1ccc(C)c(N2CCN(CCCNC(=O)Cn3ncc4c([nH]c5ccccc54)c3=O)CC2)c1`, the survival was 94%.
As for `CC1CCc2c(sc(NC(=O)CCCOc3ccc(C(C)(C)C)cc3)c2C(N)=O)C1` (stereo not given), the survival is 60%.
As to `CN(C)c1ccc(CNC(=O)C2CCN(S(=O)(=O)c3cn(C)cn3)CC2)cc1`, the survival is 0% (active).
Take `COc1ccc(-n2nc3ccc(NC(=O)c4ccc(-c5cc(Cl)ccc5Cl)o4)cc3n2)cc1`: the survival is 40% (active).
As to `COc1ccccc1OCc1nnc(SCC(=O)N(C)C)o1`, the survival is 52%.
Turning to `CCN1CCN(c2cc3c(cc2F)c(=O)c(S(=O)(=O)c2cc(C)cc(C)c2)cn3CC)CC1`, the survival was -1% (active).
Regarding `Cc1c(Cl)cccc1Nc1nn2c(=O)c3ccccc3nc2s1`, the survival was 73%.
With `O=C(Cn1c(=O)n(Cc2ccco2)c(=O)c2oc3ccccc3c21)Nc1ccccc1`, the survival is 67%.
Turning to `COc1ccccc1NC(=O)c1ccccc1NC(=O)c1ccccc1`, the survival is 20% (active).
Regarding `O=C(Nc1ccccc1C(F)(F)F)N1CCN(c2ccc3nnc(-c4ccc(F)cc4)n3n2)CC1`, the survival was 58%.
On to `CC(C)=CCc1c(O)cc(O)c2c1OC(c1ccccc1)CC2=O` (stereo not given), for which the survival is 1% (active).
Regarding `Cc1nn2c(C)c(C(=O)N3CCN(c4ccc(Cl)cc4)CC3)cnc2c1-c1ccc(F)cc1`, the survival was 88%.
As to `CCS(=O)(=O)c1ncc(N(Cc2ccccc2)Cc2ccco2)c(C(=O)Nc2ccccc2C)n1`, the survival is 45% (active).
In the case of `Cc1ccc(Nc2c3c(nc4ccccc24)CCC3)cc1F`, the survival was 2% (active).
`Cc1ccc(NC(=O)CSc2cc(=O)n(C)c3ccc(Cl)cc23)c(Br)c1`: the survival was 79%.
As for `Cc1ccc(-n2ncc(C(=O)NCc3cccs3)c2C2CCN(C(=O)OC(C)(C)C)CC2)cc1C`, the figure is 91%; as for `Cc1ccc(C)c(NC(=O)Cn2cnc3c(oc4ccccc43)c2=O)c1`, 82%; as for `CCC(C)OC(=O)/C(C#N)=C\c1ccc(-c2ccccc2Cl)o1` (stereo not given), 58% (active).
Consider `O=C(CC1N=C2c3ccccc3N=C(SCc3ccc(F)cc3)N2C1=O)NCCc1ccccc1` (stereo not given), for which the survival is 85%.
Turning to `CCCCNC(=O)CSc1nc2nc(C)c(Cc3ccccc3C)c(C)n2n1`, the survival is 39% (active).
Consider `CC(C)=NOC1=NS(=O)(=O)c2ccccc21`, for which the survival is 92%.
On to `O=C(Cn1ncc2c3ccccc3n(Cc3ccccc3F)c2c1=O)NCc1ccccc1Cl`, for which the survival was 78%.
For the molecule `O=S(=O)(c1ccccc1)c1nc(-c2ccccc2Cl)oc1N1CCCCCC1`, the survival was 27% (active).
